The target in the assay is furin, P09958. Put plainly: furin cleavage Z-score vs untreated control; higher = more cleavage, active = 3.5 or more, inactive = 1 or less, 8 variable residues between constant flanks. The essentials: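 The cleavage Z-score was derived for purified furin acting on 8-mer peptides held on magnetic beads and fused to a cDNA oligonucleotide. Digests lasted 7.5, 15 or 30 min at 1:10 enzyme:substrate in 50 mM HEPES pH 7.5 with CaCl2 and NaCl. Sequencing counts of released DNA, log-transformed against furin-free reactions, were lowess-adjusted and scaled by median absolute deviation.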
Chain of furin, P09958 (P09958 whole entry, the tested form may be a part): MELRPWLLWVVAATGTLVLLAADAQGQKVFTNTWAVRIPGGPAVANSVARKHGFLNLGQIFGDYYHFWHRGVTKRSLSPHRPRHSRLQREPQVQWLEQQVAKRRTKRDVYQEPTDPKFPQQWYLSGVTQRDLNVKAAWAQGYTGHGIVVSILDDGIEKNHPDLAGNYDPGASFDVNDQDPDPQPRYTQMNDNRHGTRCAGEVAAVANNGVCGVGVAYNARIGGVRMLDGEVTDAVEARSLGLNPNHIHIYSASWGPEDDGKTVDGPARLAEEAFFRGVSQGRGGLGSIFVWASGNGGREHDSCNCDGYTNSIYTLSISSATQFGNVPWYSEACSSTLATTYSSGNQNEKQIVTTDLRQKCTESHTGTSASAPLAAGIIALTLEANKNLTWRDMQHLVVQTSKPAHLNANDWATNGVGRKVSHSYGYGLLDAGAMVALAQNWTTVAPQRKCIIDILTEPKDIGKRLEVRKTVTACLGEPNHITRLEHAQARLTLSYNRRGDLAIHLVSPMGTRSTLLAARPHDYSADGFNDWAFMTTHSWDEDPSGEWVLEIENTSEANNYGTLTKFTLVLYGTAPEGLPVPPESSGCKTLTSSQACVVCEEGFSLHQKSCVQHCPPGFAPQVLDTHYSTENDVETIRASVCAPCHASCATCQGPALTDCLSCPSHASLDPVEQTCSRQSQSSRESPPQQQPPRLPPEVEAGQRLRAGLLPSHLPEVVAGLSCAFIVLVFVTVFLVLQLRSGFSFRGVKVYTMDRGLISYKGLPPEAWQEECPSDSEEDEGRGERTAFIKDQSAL

This is one part of the list. How many sequences the whole screen found active is unknown.

CAEVPCHVPSAGNASASA [HC2370]: the “furin cleavage Z-score” value was -0.196 (inactive) (7.5 min), 0.881 (inactive) (15 min) and 0.0659 (inactive) (30 min).

In the case of CAVIPTSGDVAGNASASA [HC873], the “furin cleavage Z-score” value is, setting by setting: (7.5 min) -1.48 (inactive); (15 min) -0.378 (inactive); (30 min) 1.84.

CAYRLWHYPCAGNASASA [HC467]: the “furin cleavage Z-score” value (7.5 min) was 0.186 (inactive), the “furin cleavage Z-score” value (15 min) was 0.568 (inactive) and the “furin cleavage Z-score” value (30 min) was 0.0366 (inactive).

On to CAVVCFSMSYAGNASASA [HC86], for which the “furin cleavage Z-score” value is -0.132 (inactive) (7.5 min), 1.31 (15 min) and 0.28 (inactive) (30 min).

Take CADIEVVTSTAGNASASA [HC2284]: the “furin cleavage Z-score” value (7.5 min) was -0.624 (inactive), the “furin cleavage Z-score” value (15 min) is -0.333 (inactive) and the “furin cleavage Z-score” value (30 min) was -1.16 (inactive).

As to CAPRCLVDYPAGNASASA [HC463], the “furin cleavage Z-score” value reads like this: (7.5 min) 0.288 (inactive); (15 min) -0.558 (inactive); (30 min) -0.868 (inactive).

Consider CAMEECSQDLAGNASASA [HC1751], for which the “furin cleavage Z-score” value (7.5 min) was -0.0304 (inactive), the “furin cleavage Z-score” value (15 min) is -0.261 (inactive) and the “furin cleavage Z-score” value (30 min) was 0.894 (inactive).

As for CASTPCSAHFAGNASASA [HC2567], the “furin cleavage Z-score” value is 1.04 (7.5 min), -0.481 (inactive) (15 min) and 1.8 (30 min).

In the case of CARVVLSGKPAGNASASA [HC1003], the “furin cleavage Z-score” value runs as follows: (7.5 min) -0.899 (inactive); (15 min) -0.703 (inactive); (30 min) -0.908 (inactive).

For the sequence CARVKKSPPEAGNASASA [FS-2196], the “furin cleavage Z-score” value runs as follows: (7.5 min) 3.38; (15 min) 4.49 (active); (30 min) 5.53 (active).

Turning to CARVKKEWEEAGNASASA [FS-1871], the “furin cleavage Z-score” value reads like this: (7.5 min) -0.778 (inactive); (15 min) -0.527 (inactive); (30 min) -1.03 (inactive).

CAQTRGLLGCAGNASASA [HC678]: the “furin cleavage Z-score” value is, setting by setting: (7.5 min) 0.117 (inactive); (15 min) -0.157 (inactive); (30 min) -0.705 (inactive).

Turning to CASMLTDPSHAGNASASA [HC1247], the “furin cleavage Z-score” value reads like this: (7.5 min) 0.787 (inactive); (15 min) 1.14; (30 min) 0.981 (inactive).

On to CARKKRKIKEAGNASASA [FS-3191], for which the “furin cleavage Z-score” value reads like this: (7.5 min) -0.575 (inactive); (15 min) -0.156 (inactive); (30 min) 2.36.

For the sequence CADFERSRAFAGNASASA [FS-1845], the “furin cleavage Z-score” value is -0.875 (inactive) (7.5 min), -0.501 (inactive) (15 min) and -0.616 (inactive) (30 min).

On to CARKKRMAKYAGNASASA [FS-2966], for which the “furin cleavage Z-score” value reads like this: (7.5 min) 5.67 (active); (15 min) 7.97 (active); (30 min) 8.42 (active).

CARKKRKAAPAGNASASA [FS-2267]: the “furin cleavage Z-score” value was 5.91 (active) (7.5 min), 5.87 (active) (15 min) and 5.5 (active) (30 min).

Consider CARKKRLISYAGNASASA [FS-2965], for which the “furin cleavage Z-score” value (7.5 min) was 0.348 (inactive), the “furin cleavage Z-score” value (15 min) was 3.83 (active) and the “furin cleavage Z-score” value (30 min) was 6.5 (active).

Turning to CARFKRSAQFAGNASASA [FS-2663], the “furin cleavage Z-score” value reads like this: (7.5 min) 9.02 (active); (15 min) 10 (active); (30 min) 9.39 (active).

Consider CARKKRKPEEAGNASASA [FS-3192], for which the “furin cleavage Z-score” value (7.5 min) is 0.523 (inactive), the “furin cleavage Z-score” value (15 min) amounted to 1.22 and the “furin cleavage Z-score” value (30 min) was determined as 1.86.

On to CARHWTTQGCAGNASASA [HC309], for which the “furin cleavage Z-score” value (7.5 min) is 0.306 (inactive), the “furin cleavage Z-score” value (15 min) was -0.845 (inactive) and the “furin cleavage Z-score” value (30 min) is 0.176 (inactive).

For the sequence CAMEECFQHLAGNASASA [HC26], the “furin cleavage Z-score” value (7.5 min) is 0.765 (inactive), the “furin cleavage Z-score” value (15 min) turned out to be 1.72 and the “furin cleavage Z-score” value (30 min) was determined as 1.22.

As for CAILAGYGAGAGNASASA [HC1086], the “furin cleavage Z-score” value is, setting by setting: (7.5 min) -0.899 (inactive); (15 min) -0.697 (inactive); (30 min) -0.69 (inactive).

As to CARKKRSEYYAGNASASA [FS-1957], the “furin cleavage Z-score” value reads like this: (7.5 min) 5.84 (active); (15 min) 8.3 (active); (30 min) 8.52 (active).

For the sequence CARKKRQVPYAGNASASA [FS-2269], the “furin cleavage Z-score” value by setting is: (7.5 min) 7.32 (active); (15 min) 7.2 (active); (30 min) 5.84 (active).

With CARKSRSKSKAGNASASA [FS-3195], the “furin cleavage Z-score” value (7.5 min) was 1.71, the “furin cleavage Z-score” value (15 min) was 0.576 (inactive) and the “furin cleavage Z-score” value (30 min) is 0.352 (inactive).

As to CARKSRSPHNAGNASASA [FS-3224], the “furin cleavage Z-score” value is 7.07 (active) (7.5 min), 8.27 (active) (15 min) and 8.28 (active) (30 min).

For the sequence CARKKRSQTYAGNASASA [FS-1958], the “furin cleavage Z-score” value is 8.08 (active) (7.5 min), 10.2 (active) (15 min) and 9.02 (active) (30 min).

Turning to CARKSRPNASAGNASASA [FS-2981], the “furin cleavage Z-score” value is 0.905 (inactive) (7.5 min), -0.37 (inactive) (15 min) and -0.749 (inactive) (30 min).

Turning to CASVFLVGQLAGNASASA [HC302], the “furin cleavage Z-score” value runs as follows: (7.5 min) -1.01 (inactive); (15 min) 0.196 (inactive); (30 min) -1.15 (inactive).

On to CAGDEVDGAGAGNASASA [CS5], for which the “furin cleavage Z-score” value was -1.72 (inactive) (7.5 min), -1.16 (inactive) (15 min) and -2.65 (inactive) (30 min).

Turning to CATTTSSEPAAGNASASA [HC1343], the “furin cleavage Z-score” value runs as follows: (7.5 min) 0.91 (inactive); (15 min) 0.314 (inactive); (30 min) 0.501 (inactive).

Regarding CAVVLCSMSYAGNASASA [HC2025], the “furin cleavage Z-score” value runs as follows: (7.5 min) -0.0785 (inactive); (15 min) 0.317 (inactive); (30 min) -1.45 (inactive).

Take CAGSGKSTKVAGNASASA [HC777]: the “furin cleavage Z-score” value is, setting by setting: (7.5 min) -0.846 (inactive); (15 min) -1.25 (inactive); (30 min) -0.383 (inactive).

As for CATYGKFLADAGNASASA [HC808], the “furin cleavage Z-score” value (7.5 min) is -0.371 (inactive), the “furin cleavage Z-score” value (15 min) was 0.314 (inactive) and the “furin cleavage Z-score” value (30 min) is -0.318 (inactive).

As for CAKLPLAVMGAGNASASA [HC1461], the “furin cleavage Z-score” value runs as follows: (7.5 min) -1.04 (inactive); (15 min) 0.392 (inactive); (30 min) -1.13 (inactive).

CAKLGVPPLRAGNASASA [HC1616]: the “furin cleavage Z-score” value by setting is: (7.5 min) -0.0832 (inactive); (15 min) -1.53 (inactive); (30 min) 0.294 (inactive).

For CAQKKRSAQYAGNASASA [FS-2878], the “furin cleavage Z-score” value (7.5 min) was 0.0672 (inactive), the “furin cleavage Z-score” value (15 min) was 0.984 (inactive) and the “furin cleavage Z-score” value (30 min) amounted to 2.02.

As for CARKKRSAQNAGNASASA [FS-2036], the “furin cleavage Z-score” value reads like this: (7.5 min) 11.7 (active); (15 min) 14 (active); (30 min) 8.93 (active).

Consider CARKKRISANAGNASASA [FS-1827], for which the “furin cleavage Z-score” value by setting is: (7.5 min) 0.255 (inactive); (15 min) 0.21 (inactive); (30 min) -0.0863 (inactive).

On to CAIHARFRRGAGNASASA [FS-250], for which the “furin cleavage Z-score” value is 11.1 (active) (7.5 min), 12.1 (active) (15 min) and 9.69 (active) (30 min).

For the sequence CARTDRCRRGAGNASASA [FS-1483], the “furin cleavage Z-score” value by setting is: (7.5 min) 7.57 (active); (15 min) 8.52 (active); (30 min) 8.04 (active).

CARTGRQVLGAGNASASA [FS-3104]: the “furin cleavage Z-score” value is, setting by setting: (7.5 min) 0.169 (inactive); (15 min) -0.821 (inactive); (30 min) -1.11 (inactive).

On to CATREAFRRGAGNASASA [FS-883], for which the “furin cleavage Z-score” value (7.5 min) was -0.796 (inactive), the “furin cleavage Z-score” value (15 min) was -0.878 (inactive) and the “furin cleavage Z-score” value (30 min) is -1.14 (inactive).

On to CALTARFRRGAGNASASA [FS-1374], for which the “furin cleavage Z-score” value is, setting by setting: (7.5 min) 10.8 (active); (15 min) 12 (active); (30 min) 9.56 (active).

The values above are taken from the supplement of paper PMC3545927.
